These results are taken from publication PMC7862700, “An all-to-all approach to the identification of sequence-specific readers for epigenetic DNA modifications on cytosine”.

Holding throughout (experiment): DAPPL (digital affinity profiling via proximity ligation, sequencing); 10 mM Tris-HCl pH 7.5, 50 mM NaCl, 1 mM DTT, 4% glycerol, room temperature, 30 min; GST-TFs on glutathione beads, 16-mer random dsDNA library, 0.1% formaldehyde crosslink after washing; high values mean tight binding
Settings in all cases: protein: recombinant; tags: N-terminal GST; dsDNA, one strand shown

Assay [1] deals with T1, ELK4 (Homo sapiens, UniProt P28324-2 1-405).
T1 sequence: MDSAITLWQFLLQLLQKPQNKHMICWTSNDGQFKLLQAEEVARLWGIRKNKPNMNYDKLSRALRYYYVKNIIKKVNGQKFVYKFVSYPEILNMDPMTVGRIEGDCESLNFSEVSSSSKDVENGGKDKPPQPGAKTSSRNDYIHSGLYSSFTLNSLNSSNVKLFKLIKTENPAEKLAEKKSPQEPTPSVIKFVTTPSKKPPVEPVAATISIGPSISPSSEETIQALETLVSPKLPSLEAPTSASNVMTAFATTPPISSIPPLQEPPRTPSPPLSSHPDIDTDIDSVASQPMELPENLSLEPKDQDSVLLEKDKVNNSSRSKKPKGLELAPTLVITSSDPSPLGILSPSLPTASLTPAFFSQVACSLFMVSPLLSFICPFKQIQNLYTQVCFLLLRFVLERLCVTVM
The gist of the method: (§1)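 Sequencing on an Illumina NextSeq500 followed washing, crosslinking with 0.1% formaldehyde, proximity ligation (BsaI/T4 ligase, 1 h, 37 °C) and PCR amplification of pools that had been incubated for 30 min at room temperature with 200 nmole of a random double-stranded 16-mer DNA library in Tris/NaCl/DTT/glycerol buffer. Each pool held DNA-barcoded human transcription factors, expressed in yeast as GST fusions and captured on glutathione beads, plus a tag-only sample. Binding signal is a hexamer's read frequency for a factor divided by its frequency in the tag-only sample.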

Assay [2] has as its target T2, ELF3 (Homo sapiens, UniProt P78545 1-371).
T2 sequence: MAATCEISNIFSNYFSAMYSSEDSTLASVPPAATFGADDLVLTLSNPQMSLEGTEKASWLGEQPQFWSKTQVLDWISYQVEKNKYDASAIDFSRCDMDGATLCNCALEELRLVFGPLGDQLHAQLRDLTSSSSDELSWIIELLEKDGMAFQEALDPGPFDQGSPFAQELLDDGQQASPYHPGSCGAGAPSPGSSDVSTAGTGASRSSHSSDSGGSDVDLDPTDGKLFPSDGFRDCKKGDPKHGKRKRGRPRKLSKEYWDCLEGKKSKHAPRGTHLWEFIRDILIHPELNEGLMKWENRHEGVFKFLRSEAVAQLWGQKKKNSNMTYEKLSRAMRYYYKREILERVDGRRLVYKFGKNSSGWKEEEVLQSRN
The gist of the method:
as §1

Assay [3] deals with ETV1 (Homo sapiens, UniProt P50549 1-477). In a few lines:
as §1

For assay [4], the target named is T3, ERF (Homo sapiens, UniProt P50548 1-548).
T3 sequence: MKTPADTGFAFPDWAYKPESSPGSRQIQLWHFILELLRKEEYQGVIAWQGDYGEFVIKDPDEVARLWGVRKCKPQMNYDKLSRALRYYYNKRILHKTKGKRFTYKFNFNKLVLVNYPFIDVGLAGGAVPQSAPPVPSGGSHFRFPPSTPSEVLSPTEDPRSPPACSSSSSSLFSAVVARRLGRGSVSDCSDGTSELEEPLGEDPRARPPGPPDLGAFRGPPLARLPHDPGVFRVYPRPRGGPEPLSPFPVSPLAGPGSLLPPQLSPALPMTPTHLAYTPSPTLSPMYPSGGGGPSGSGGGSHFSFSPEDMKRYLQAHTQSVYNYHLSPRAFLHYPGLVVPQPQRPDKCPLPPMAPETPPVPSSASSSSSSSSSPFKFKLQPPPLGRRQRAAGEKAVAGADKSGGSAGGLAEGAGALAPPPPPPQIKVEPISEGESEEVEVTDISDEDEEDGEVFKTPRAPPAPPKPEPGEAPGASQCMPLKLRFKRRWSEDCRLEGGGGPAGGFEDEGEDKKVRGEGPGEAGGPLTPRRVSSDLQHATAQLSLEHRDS
In a few lines: as §1

Assay [5] deals with T4, ETV3L (Homo sapiens, UniProt Q6ZN32 1-361).
T4 sequence: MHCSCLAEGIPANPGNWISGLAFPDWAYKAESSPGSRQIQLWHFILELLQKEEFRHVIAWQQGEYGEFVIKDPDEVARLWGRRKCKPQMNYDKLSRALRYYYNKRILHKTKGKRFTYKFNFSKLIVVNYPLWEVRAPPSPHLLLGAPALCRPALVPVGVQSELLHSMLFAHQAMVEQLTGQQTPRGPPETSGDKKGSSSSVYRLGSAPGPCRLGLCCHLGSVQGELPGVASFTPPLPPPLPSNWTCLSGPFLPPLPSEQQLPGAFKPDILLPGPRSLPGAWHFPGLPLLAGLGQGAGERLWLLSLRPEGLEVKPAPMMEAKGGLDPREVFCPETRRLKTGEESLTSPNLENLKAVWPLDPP
In a few lines: as §1

For assay [6], the target named is T5, ETS2 (Homo sapiens, UniProt P15036 1-469).
T5 sequence: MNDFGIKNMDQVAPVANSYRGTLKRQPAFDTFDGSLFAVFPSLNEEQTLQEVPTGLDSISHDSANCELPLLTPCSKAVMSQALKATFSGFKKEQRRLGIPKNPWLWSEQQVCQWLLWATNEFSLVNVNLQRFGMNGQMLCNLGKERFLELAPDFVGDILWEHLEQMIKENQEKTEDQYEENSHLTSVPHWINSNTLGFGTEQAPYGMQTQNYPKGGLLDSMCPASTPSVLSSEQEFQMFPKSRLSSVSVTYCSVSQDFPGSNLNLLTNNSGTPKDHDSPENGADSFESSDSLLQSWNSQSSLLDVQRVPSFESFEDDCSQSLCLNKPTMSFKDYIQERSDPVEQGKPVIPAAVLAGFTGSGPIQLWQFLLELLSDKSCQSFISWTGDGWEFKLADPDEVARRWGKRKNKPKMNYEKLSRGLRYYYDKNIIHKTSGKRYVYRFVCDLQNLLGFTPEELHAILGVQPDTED
In a few lines: as §1

Assay [7] has as its target T6, SPDEF (Homo sapiens, UniProt O95238 1-335).
T6 sequence: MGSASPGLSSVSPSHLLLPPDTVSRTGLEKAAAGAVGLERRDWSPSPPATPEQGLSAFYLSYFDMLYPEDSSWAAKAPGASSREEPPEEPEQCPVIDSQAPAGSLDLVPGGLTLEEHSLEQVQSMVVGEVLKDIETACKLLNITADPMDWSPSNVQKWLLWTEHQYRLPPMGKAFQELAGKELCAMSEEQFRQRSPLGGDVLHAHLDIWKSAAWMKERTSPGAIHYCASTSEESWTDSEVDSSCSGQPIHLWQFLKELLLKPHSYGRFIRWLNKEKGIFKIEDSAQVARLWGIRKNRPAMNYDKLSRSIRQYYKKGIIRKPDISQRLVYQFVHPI
In a few lines: as §1

In assay [8] the target is T7, ETV7 (Homo sapiens, UniProt Q9Y603 1-341).
T7 sequence: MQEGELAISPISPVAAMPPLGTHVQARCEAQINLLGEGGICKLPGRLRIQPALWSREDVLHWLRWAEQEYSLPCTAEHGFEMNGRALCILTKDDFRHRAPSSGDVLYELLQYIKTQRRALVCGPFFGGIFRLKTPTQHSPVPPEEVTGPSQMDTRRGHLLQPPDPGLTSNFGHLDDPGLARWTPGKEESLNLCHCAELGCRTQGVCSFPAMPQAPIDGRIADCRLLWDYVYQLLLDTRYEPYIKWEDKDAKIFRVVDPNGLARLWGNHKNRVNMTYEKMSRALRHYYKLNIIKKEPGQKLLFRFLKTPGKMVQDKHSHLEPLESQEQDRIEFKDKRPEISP
The gist of the method: as §1

Assay [9] has as its target T8, ETV3 (Homo sapiens, UniProt P41162-2 1-143).
T8 sequence: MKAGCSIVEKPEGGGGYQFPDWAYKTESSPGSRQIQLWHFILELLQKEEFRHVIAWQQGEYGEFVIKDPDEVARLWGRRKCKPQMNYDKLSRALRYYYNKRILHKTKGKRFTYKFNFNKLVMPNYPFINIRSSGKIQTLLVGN
In a few lines: as §1

The target in assay [10] is ETV6 (Homo sapiens, UniProt P41212 1-452). The gist of the method:
as §1

ETV1, sequence (P50549 whole entry): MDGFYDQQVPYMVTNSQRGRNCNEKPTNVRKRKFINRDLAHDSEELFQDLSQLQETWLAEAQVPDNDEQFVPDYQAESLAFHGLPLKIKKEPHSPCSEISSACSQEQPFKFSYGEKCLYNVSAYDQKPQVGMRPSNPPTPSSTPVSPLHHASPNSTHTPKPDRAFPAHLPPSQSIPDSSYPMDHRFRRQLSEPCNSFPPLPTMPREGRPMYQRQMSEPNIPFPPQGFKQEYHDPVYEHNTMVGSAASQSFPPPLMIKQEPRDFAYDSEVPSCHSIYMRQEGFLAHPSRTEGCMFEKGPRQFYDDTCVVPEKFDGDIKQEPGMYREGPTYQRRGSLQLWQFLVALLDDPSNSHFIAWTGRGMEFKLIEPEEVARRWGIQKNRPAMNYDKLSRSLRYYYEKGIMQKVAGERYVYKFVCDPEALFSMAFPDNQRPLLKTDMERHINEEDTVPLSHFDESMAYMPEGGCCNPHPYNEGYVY
ETV6, sequence (P41212 whole entry): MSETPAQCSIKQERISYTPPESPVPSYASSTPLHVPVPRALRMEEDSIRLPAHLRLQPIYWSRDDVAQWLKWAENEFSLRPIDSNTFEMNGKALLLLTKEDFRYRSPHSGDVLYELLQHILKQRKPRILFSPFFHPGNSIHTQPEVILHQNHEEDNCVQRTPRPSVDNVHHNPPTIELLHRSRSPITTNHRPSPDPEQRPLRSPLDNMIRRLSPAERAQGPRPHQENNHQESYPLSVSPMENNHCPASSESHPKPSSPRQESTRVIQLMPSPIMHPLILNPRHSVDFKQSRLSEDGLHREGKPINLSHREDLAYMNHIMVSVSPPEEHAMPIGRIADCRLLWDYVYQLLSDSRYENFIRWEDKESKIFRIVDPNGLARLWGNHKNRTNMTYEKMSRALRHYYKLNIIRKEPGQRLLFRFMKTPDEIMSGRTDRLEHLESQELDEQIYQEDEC

As for CACAGC, the binding signal was 1.04 fold enrichment (6-mer frequency, TF over GST control) in [1]; 1.04 fold enrichment (6-mer frequency, TF over GST control) in [2]; 1.1 fold enrichment (6-mer frequency, TF over GST control) in [3]; 1.07 fold enrichment (6-mer frequency, TF over GST control) in [4]; 1.17 fold enrichment (6-mer frequency, TF over GST control) in assay [5]; 1.01 fold enrichment (6-mer frequency, TF over GST control) in [6]. Moreover, the binding signal was 1.03 fold enrichment (6-mer frequency, TF over GST control) in assay [7]; 1.12 fold enrichment (6-mer frequency, TF over GST control) in [8]; 1.05 fold enrichment (6-mer frequency, TF over GST control) in assay [9]; 1.01 fold enrichment (6-mer frequency, TF over GST control) in assay [10].
